In PubChem BioAssay (EPA / NIEHS) one finds AC50 and outcome data, which are given here for 33 compounds.

For test [1], the system named is frog Estrogen Receptor (ESR1), gene 398734. The test is described as follows: ATG_frER1_XSP1: Attagene TRANS-FACTORIAL Multi-Species (XSP1) HepG2 Assay for frog Estrogen Receptor (ESR1) (AID 2283777). As for the experimental part: (§1) ATG_XSP1_multi-species_TRANS is a cell-based, multiplexed assay created by modifying the existing Attagene TRANS-FACTORIAL system to include a panel of nuclear receptors from some or all the following species: human (Homo sapiens), mouse (Mus musculus), frog (Xenopus laevis), zebrafish (Danio rerio), chicken (Gallus gallus), and turtle (Chrysemys picta). The ECOTOX-FACTORIAL format uses HepG2, a human liver cell line, with measurements taken at 24 hours after chemical dosing in a 24-well plate. Xsp1 included 3 nM 6-alpha-fluorotestosterone to partially stimulate the androgen receptor.ATG_frER1_XSP1 is one of 29 assay components measured or calculated from the ATG_XSP1_multi-species_TRANS assay. It is designed to make measurements of mRNA induction, a form of inducible reporter, as detected with fluorescence intensity signals by Reverse transcription polymerase chain reaction (RT-PCR) and Capillary electrophoresis technology.The assay endpoint ATG_frER1_XSP1 was analyzed in the positive analysis fitting direction relative to DMSO as the negative control and baseline of activity. […] Furthermore, this assay endpoint can be referred to as a primary readout, because this assay has produced multiple assay endpoints where this one serves a reporter gene function. […]

Test [2] deals with chicken Estrogen Receptor (ESR1), ESR1 (gene 396099) (UniProt P06212). The test is described as follows: ATG_chERa_XSP1: Attagene TRANS-FACTORIAL Multi-Species (XSP1) HepG2 Assay for chicken Estrogen Receptor (ESR1) (AID 2283779). An outline of the steps: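 Trans-activation of an exogenous chicken ERα–Gal4 chimera read as reporter transcript (RT-PCR, fluorescent labeling, capillary electrophoresis) after 24 h compound exposure of transfected HepG2; medium held 3 nM 6-alpha-fluorotestosterone. Positive-direction fit against DMSO.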

For test [3], the system named is turtle Estrogen Receptor (ESR1), gene 101933533. The test is described as follows: ATG_trERa_XSP1: Attagene TRANS-FACTORIAL Multi-Species (XSP1) HepG2 Assay for turtle Estrogen Receptor (ESR1) (AID 2283781). An outline of the steps: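 Transactivation measured 24 h post-dose as reporter mRNA (RT-PCR, fluorescent capillary electrophoresis) from an NR-Gal4 turtle ER construct in HepG2. Medium included 3 nM 6-alpha-fluorotestosterone; increase over DMSO fitted.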

Test [4] concerns the target Estrogen receptor beta (Homo sapiens) (UniProt Q92731). The test is described as follows: ATG_hERb_XSP1: Attagene TRANS-FACTORIAL Multi-Species (XSP1) HepG2 Assay for human Estrogen Receptor (ESR2) (AID 2283788). As for the experimental part:
as §1, with “receptor.ATG_hERb_XSP1” for “receptor.ATG_frER1_XSP1”, “ATG_hERb_XSP1” for “ATG_frER1_XSP1”

Test [5] is described as follows: ATG_M_06_XSP1: Attagene TRANS-FACTORIAL Multi-Species (XSP1) HepG2 Assay for M06 Transcription Factor (Internal Marker) (AID 2283790). An outline of the steps:
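This background-control readout tracks M06 reporter mRNA, measured by RT-PCR and capillary electrophoresis. HepG2 cells transiently carrying the GAL4-UAS reporter panel were dosed for 24 h with 3 nM 6-alpha-fluorotestosterone added for partial AR stimulation; increases were scored relative to DMSO.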

The nature of test [6]: ACEA_ER_AUC_viability: ACEA Biosciences xCELLigence Real-Time Cell Analysis on Estrogen Receptor Agonism for Viability (AID 2283782).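 Further: hit means loss of impedance signal meaning reduced cell growth or viability.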 The gist of the method:
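Viability endpoint: reduced impedance area under the curve relative to DMSO, recorded by real-time electrode sensing over ~80 h of continuous exposure. Duplicate plates of T47D in hormone-depleted medium; eight concentrations, 1:4 dilutions, 100 uM maximum.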

Test [7] in a line: STM_H9_NormalizedViability: Cytotoxicity Assessment at 120 hours in the Stemina devTOX quickPredict H9 human embryonic stem cell (hESC)-based Assay (AID 2283784). The gist of the method:
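Viability of the cell layer was taken from live-cell protease cleavage of a fluorogenic substrate after compound exposure of undifferentiated H9 stem cells, with replenishment each 24h. Fluorescence was normalized to vehicle (0.1% DMSO).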

The target of test [8] is AR (gene 367) (UniProt P10275). The test is described as follows: ACEA_AR_agonist_80hr: ACEA Biosciences xCELLigence Real-Time Cell Analysis on Androgen Receptor Agonism for Proliferation (AID 2283783).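 Further: hits increase impedance growth signal above DMSO baseline.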 The gist of the method:
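Eight concentrations, 1:4 serial dilution from a 100 uM final top, in biological duplicate. Impedance-based real-time growth of 22Rv1 cells after overnight baseline, recorded hourly and read at 80 hours. Controls: testosterone, MG132, assay media.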

For test [9], the target named is AR (gene 367) (UniProt P10275). The test is described as follows: ACEA_AR_antagonist_80hr: ACEA Biosciences xCELLigence Real-Time Cell Analysis on Androgen Receptor Antagonism for Proliferation (AID 2283787).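 Further: 22Rv1 human prostate cancer cells with growth followed by electrical impedance; hits lower the impedance growth signal relative to DMSO.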 An outline of the steps:
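Impedance-based real-time growth of 22Rv1 prostate cells, read 80 h after dosing. Eight concentrations, 1:4 series, top 100 uM final (0.5% DMSO), n = 2; signal decrease scored against DMSO.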

Test [10] concerns the target GAL4 Transcription Factor (Internal Marker), GAL4 (gene 855828) (UniProt P04386). The test is described as follows: ATG_GAL4_XSP1: Attagene TRANS-FACTORIAL Multi-Species (XSP1) HepG2 Assay for GAL4 Transcription Factor (Internal Marker) (AID 2283789). The gist of the method: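 This background-control endpoint measures GAL4-driven reporter mRNA via RT-PCR and capillary electrophoresis of labelled fragments. Transiently transfected HepG2 cells were treated 24 h, with 3 nM 6-alpha-fluorotestosterone included, and gain-of-signal was fitted against DMSO.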

Where “and” joins values, the source holds several entries; their conditions need not be identical. Equal values may be shown once. Records with an inconclusive call do not appear. Calls of active or inactive are those of the source. How the source made its calls: active means hit-call score of the fitted dose curve at least 0.9, where 1 is the maximum; inconclusive means response in the unintended direction; inactive means score below 0.9.

AR (gene 367), sequence (P10275 whole entry, looked up): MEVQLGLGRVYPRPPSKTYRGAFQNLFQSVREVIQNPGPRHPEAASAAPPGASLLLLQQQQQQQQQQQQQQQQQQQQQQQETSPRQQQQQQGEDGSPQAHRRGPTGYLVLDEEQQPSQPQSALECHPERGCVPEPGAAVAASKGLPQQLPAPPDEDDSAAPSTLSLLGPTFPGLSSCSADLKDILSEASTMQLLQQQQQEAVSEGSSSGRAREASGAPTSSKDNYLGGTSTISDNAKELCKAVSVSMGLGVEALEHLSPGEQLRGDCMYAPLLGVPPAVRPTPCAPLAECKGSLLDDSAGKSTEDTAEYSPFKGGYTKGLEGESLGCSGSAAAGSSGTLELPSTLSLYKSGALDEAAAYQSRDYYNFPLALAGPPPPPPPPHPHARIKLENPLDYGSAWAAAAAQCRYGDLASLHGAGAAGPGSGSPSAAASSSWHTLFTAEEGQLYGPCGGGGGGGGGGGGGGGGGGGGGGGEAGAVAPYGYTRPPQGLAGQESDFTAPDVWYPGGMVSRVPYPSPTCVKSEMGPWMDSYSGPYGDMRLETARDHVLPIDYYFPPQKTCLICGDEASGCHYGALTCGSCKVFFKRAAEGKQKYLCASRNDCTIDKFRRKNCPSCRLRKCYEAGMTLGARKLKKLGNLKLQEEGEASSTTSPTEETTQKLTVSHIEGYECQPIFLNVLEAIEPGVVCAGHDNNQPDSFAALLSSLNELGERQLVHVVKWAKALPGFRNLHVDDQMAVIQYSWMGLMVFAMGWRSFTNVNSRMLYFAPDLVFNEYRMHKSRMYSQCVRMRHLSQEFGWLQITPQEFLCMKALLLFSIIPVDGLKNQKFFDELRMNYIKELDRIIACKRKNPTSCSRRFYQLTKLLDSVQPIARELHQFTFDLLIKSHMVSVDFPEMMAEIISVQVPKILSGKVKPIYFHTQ
Estrogen receptor beta (Homo sapiens), sequence (Q92731 whole entry, looked up): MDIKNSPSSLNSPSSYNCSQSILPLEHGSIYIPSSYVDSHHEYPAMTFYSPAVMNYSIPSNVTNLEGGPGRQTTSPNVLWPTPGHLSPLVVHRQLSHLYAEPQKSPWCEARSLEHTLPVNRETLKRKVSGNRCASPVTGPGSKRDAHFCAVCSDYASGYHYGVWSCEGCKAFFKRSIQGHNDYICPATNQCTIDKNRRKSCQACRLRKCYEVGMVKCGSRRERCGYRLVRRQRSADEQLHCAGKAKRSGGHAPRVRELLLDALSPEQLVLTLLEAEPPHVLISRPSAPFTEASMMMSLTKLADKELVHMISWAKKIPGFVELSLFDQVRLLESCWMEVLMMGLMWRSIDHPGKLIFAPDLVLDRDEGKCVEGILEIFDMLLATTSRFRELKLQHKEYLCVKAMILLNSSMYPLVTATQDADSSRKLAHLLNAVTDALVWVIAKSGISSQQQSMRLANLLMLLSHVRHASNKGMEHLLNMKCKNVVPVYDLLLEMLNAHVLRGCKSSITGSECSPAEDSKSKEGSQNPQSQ
chicken Estrogen Receptor (ESR1), ESR1 (gene 396099), sequence (P06212 whole entry, looked up, the tested form may be a part): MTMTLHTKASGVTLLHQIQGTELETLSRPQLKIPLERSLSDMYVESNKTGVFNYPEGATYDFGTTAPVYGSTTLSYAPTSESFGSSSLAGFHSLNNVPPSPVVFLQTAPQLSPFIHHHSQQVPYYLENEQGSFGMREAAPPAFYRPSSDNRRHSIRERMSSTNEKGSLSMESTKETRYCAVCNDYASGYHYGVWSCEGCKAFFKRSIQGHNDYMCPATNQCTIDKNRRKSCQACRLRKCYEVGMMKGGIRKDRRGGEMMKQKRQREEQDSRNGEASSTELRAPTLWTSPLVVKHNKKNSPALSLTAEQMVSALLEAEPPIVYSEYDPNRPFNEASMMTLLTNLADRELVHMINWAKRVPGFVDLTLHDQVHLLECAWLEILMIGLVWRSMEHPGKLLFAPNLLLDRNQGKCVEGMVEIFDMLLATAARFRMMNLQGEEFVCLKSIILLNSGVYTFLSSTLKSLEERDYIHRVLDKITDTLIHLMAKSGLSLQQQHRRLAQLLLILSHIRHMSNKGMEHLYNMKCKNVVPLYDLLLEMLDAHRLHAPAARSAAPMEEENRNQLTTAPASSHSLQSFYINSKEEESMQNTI
GAL4 Transcription Factor (Internal Marker), GAL4 (gene 855828), sequence (P04386 whole entry, looked up, the tested form may be a part): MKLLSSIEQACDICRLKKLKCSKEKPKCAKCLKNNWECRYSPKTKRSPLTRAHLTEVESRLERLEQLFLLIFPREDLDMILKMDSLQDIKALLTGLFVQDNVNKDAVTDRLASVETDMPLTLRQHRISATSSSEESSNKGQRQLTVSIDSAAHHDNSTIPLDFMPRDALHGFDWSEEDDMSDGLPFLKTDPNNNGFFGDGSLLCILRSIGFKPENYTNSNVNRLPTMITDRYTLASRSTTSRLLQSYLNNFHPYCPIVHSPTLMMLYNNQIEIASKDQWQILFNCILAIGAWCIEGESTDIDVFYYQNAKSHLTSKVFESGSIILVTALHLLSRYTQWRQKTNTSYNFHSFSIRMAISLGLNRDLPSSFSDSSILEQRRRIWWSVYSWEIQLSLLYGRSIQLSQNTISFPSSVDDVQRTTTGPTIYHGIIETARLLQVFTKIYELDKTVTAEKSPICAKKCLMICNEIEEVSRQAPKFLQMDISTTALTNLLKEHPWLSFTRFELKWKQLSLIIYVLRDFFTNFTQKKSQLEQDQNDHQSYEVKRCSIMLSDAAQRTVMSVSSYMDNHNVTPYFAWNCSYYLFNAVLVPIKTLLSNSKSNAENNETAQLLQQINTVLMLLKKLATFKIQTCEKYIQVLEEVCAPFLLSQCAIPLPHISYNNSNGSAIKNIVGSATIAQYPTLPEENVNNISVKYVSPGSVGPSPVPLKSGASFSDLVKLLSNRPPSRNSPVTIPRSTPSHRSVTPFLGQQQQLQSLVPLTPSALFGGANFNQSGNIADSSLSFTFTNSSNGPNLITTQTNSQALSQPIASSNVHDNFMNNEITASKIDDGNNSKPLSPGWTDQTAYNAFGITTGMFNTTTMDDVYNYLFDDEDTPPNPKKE

By AC50 is commonly meant the concentration at which the activity in the assay is half-maximal. As to `CC(=O)O[C@]1(C(C)=O)CC[C@H]2[C@@H]3C=C(Cl)C4=CC(=O)[C@@H]5C[C@@H]5[C@]4(C)[C@H]3CC[C@@]21C`, the half-maximal activity concentration (AC50) is 4.61 µM (active) in test [1], 5.26 µM (active) in test [2], 3.25 µM (active) in test [3] and 8.21 µM (active) in test [4]. Also, the compound was called inactive in [5].
As for `N[C@@H](Cc1c[nH]c2ccccc12)C(=O)O`, the call in [6] and in test [7] was inactive.
Regarding `O=C1OC(c2ccc(O)cc2)(c2ccc(O)cc2)c2ccccc21`, the AC50 in [6] is 92 µM (active); with AR (gene 367) [9] it was 20.6 µM (active). Moreover, the compound was classed as inactive (with AR (gene 367) [8]; in test [7]).
Take `O=Cc1ccccc1C=O`: the compound was called inactive in test [6]. Further, the AC50 with AR (gene 367) [9] is 83 µM (active).
On to `CN(C)CCCN1c2ccccc2Sc2ccc(Cl)cc21`, for which the AC50 is 13.1 µM (active) in test [6] and 3.22 µM (active) in test [7].
Regarding `CC1=C(C)S(=O)(=O)CCS1(=O)=O`, the compound was classed as inactive (in [6]; in the test with AR (gene 367) [8]). Also, the AC50 with AR (gene 367) [9] is 79.6 µM (active).
Consider `O=C(NS(=O)(=O)/C=C/c1cccs1)c1ccc(F)cc1Br`, for which the AC50 in the test with AR (gene 367) [9] is 3.96 µM (active).
Consider `CC(=O)[C@@]1(O)CC[C@H]2[C@@H]3CCC4=CC(=O)CC[C@]4(C)[C@H]3CC[C@@]21C`, for which the outcome in test [7] was inactive.
For `COC(=O)[C@H]1[C@H]2C[C@@H]3c4[nH]c5cc(OC)ccc5c4CCN3C[C@H]2C[C@@H](OC(=O)c2cc(OC)c(OC)c(OC)c2)[C@@H]1OC`, the AC50 in [6] is 60.5 µM (active). Moreover, in [7], the outcome was inactive.
On to `CSc1ccc(Oc2ccc(S(N)(=O)=O)cc2CN(C)C)cc1C`, for which the AC50 in test [6] is 50 µM (active); with AR (gene 367) [9], 62.4 µM (active).
For `NCCOCCOCCN`, the outcome with AR (gene 367) [9] was inactive.
Regarding `O=C1CCCCC1`, the compound was classed as inactive (in test [6]; with AR (gene 367) [9]).
Regarding `NC(=Nc1ccccc1)Nc1ccccc1`, the AC50 in test [6] was 1.79 µM (active). For the same compound, the outcome in test [7] was inactive.
Turning to `CCc1cc(C2=C(C(=O)O)N(c3ccccc3C(F)(F)F)S(=O)(=O)c3ccccc32)cc2c1OCO2`, the AC50 in test [6] is 15.8 µM (active).
With `Nc1nc(=S)c2[nH]cnc2[nH]1`, the AC50 was 0.237 µM (active) in [6], 3.32 µM (active) in [7] and 0.198 µM (active) in the test with AR (gene 367) [9]. Besides, in the test with AR (gene 367) [8], the compound was called inactive.
`CC(COCC(C)OC(=O)c1ccccc1)OC(=O)c1ccccc1` (centres undefined): the outcome in test [7] was inactive.
As to `CCc1nc(N)nc(N)c1-c1ccc(Cl)cc1`, the AC50 in [7] was 33.9 µM (active).
For `CC(C)OC(=O)C(C)(C)Oc1ccc(C(=O)c2ccc(Cl)cc2)cc1`, the result with AR (gene 367) [8] was inactive. Further, the AC50 with AR (gene 367) [9] is 53.4 µM (active).
Consider `Cc1cc(Cc2ccc(N)c(C)c2)ccc1N`, for which, in [7], the outcome was inactive.
As to `Cc1cc(SC2=C(O)C[C@@](CCc3ccc(N)cc3)(C(C)C)OC2=O)c(C(C)(C)C)cc1CO`, the compound was called inactive in test [6]. The AC50 with AR (gene 367) [9] was 68.9 µM (active).
Turning to `CCC(C)N(C)C(=O)c1cc2ccccc2c(-c2ccccc2Cl)n1` (centres undefined), the result (in test [6]; with AR (gene 367) [8]; in test [7]) was inactive. Further, the half-maximal activity concentration (AC50) with AR (gene 367) [9] is 46.4 µM (active).
`Cc1ccc(-c2cc(C(F)(F)F)nn2-c2ccc(S(N)(=O)=O)cc2)cc1`: the AC50 in test [6] is 90.7 µM (active); with AR (gene 367) [9], 12.7 µM (active).
`C#CC(O)C(CC)CCCC` (centres undefined): the call with AR (gene 367) [8] was inactive.
`Nc1nc(Cl)nc2c1ncn2[C@H]1C[C@H](O)[C@@H](CO)O1`: the values for the AC50 in [6] and in [7] were 0.0619 µM (active) and 0.902 µM (active), respectively.
Turning to `Cc1c(C)c2c(c(C)c1O)CCC(C)(COc1ccc(CC3SC(=O)NC3=O)cc1)O2` (centres undefined), the values for the AC50 (in [6]; in the test with AR (gene 367) [9]) were 82.9 µM (active) and 55.8 µM (active), respectively.
Turning to `CCCCCCCCCC[N+](C)(C)[O-]`, the outcome (in [7]; in the test with AR (gene 367) [9]) was inactive.
With `O=C(Oc1ccccc1)c1cccc(C(=O)Oc2ccccc2)c1`, the compound was classed as inactive (with AR (gene 367) [8]; in test [7]; in the test with AR (gene 367) [9]).
Take `CCCCCCCCCCCCCCCCO`: the compound was classed as inactive in test [6] and in test [7].
Regarding `O=C(O)c1cccnc1`, the result in test [6] and in [7] was inactive.
In the case of `CC(=O)CC(c1ccccc1)c1c(O)c2ccccc2oc1=O` (centres undefined), the call in [6] and in test [7] was inactive.
On to `CCN(CC)CCOc1ccc(C(=C(Cl)c2ccccc2)c2ccccc2)cc1`, for which the AC50 in test [6] is 6.6 µM (active) and 7.32 µM (active) and 11.2 µM (active); in [7], 8.7 µM (active). In addition, the result in [10] and in [5] was inactive.
Turning to `CC(C)c1cccc(C(C)C)c1`, the result in [6] was inactive.
In the case of `CN(C)C(=O)NC1(c2ccccc2)CCN(CCC[C@]2(c3ccc(Cl)c(Cl)c3)CCCN(C(=O)c3ccccc3)C2)CC1`, the AC50 in test [6] was 14.6 µM (active).
